According to PubChem BioAssay (NCATS):
Values joined by “and” are separate entries in the source; they are usually repeats but may differ in a detail not shown here. Identical values can stand only once. Records with an inconclusive call do not appear. Active and inactive are the calls of the source. Calls follow the shape of the dose curve; as a rule, active = well fitted inhibition curve with a large enough effect; inconclusive = small, poorly fitted or top-dose-only effect; inactive = flat fitted curve, though single readings scatter.

Legend:
CRL-7250 = normal cell line; assay: Cytotoxic Profiling of Annotated Libraries Using Quantitative High-Throughput Screening (AID 1296008); conditions: Five cell lines viability, CellTiter-Glo ATP luminescence, 48-72 h; max response: active compounds read low; also: potency is read from the fitted curve at half-maximal effect; as to max response: % is scaled to controls: 0 for no effect and ±100 for the full control effect
Procedure, shortened: (§1)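 Cytotoxicity was measured as CellTiter-Glo ATP luminescence, read after 10 min at room temperature. Compound treatment of the cells lasted 48 or 72 hr at 37 degrees Celsius in a qHTS format.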

HEK293 = assay: as above; conditions: Five cell lines viability, CellTiter-Glo ATP luminescence, 48-72 h; max response: active compounds read low
Procedure, shortened: as §1

HaCat [1] = assay: as above; conditions: Five cell lines viability, CellTiter-Glo ATP luminescence, 48-72 h; max response: active compounds read low
Procedure, shortened: as §1

KB-3-1 = assay: as above; conditions: Five cell lines viability, CellTiter-Glo ATP luminescence, 48-72 h; max response: active compounds read low
Procedure, shortened: as §1

NIH3T3 = assay: as above; conditions: Five cell lines viability, CellTiter-Glo ATP luminescence, 48-72 h; max response: active compounds read low
Procedure, shortened: as §1

HEK293T = assay: qHTS assay to identify novel small-molecules to repurpose for Merkel cell carcinoma treatment (AID 1296009); conditions: MCC and control cell lines, CellTiter-Glo viability, 72 h; series mostly up to 44.8 µM
Procedure, shortened: (§2)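 Cell viability measured by CellTiter-Glo following 72 hr compound treatment at 37 degree celsius, with NPC and MIPE libraries tested in 8- and 11-point concentration series.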

HACAT [2] = assay: as above; conditions: MCC and control cell lines, CellTiter-Glo viability, 72 h; at 44.8 µM (top of the series) unless noted
Procedure, shortened: as §2

TAB165 = assay: qHTS profiling for inhibitors of Plasmodium falciparum proliferation (AID 504749); also: potency is read from the fitted curve at half-maximal effect; conditions: P. falciparum in erythrocytes, SYBR Green DNA, 72 h; series mostly up to 28.7 µM
Procedure, shortened: (§3)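 In a 72 h erythrocytic culture (37 C, humidified, 5% CO2) at 2.5% hematocrit and 0.3% starting parasitemia, compounds were tested; SYBR Green I in detergent lysis buffer stained parasite DNA overnight.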

W2 = assay: as above; conditions: P. falciparum in erythrocytes, SYBR Green DNA, 72 h; series mostly up to 28.7 µM
Procedure, shortened: as §3

TAB113 = assay: as above; conditions: P. falciparum in erythrocytes, SYBR Green DNA, 72 h; series mostly up to 28.7 µM
Procedure, shortened: as §3
Also: nearly all actives have a fitted effect of over 60% in size.

CO[C@@]12CC3[C@@H]([C@@H](O)[C@@H](OC(C)=O)C4[C@](C)(COC(C)=O)CCC[C@]34C)[C@@H](C)C1=CC(=O)O2 (stereo partly drawn)
inactive: outcome (CRL-7250) | outcome (HEK293) | max response (HaCat [1]) 3.42% | outcome (KB-3-1) | outcome (NIH3T3) | Potency (HEK293T)

CCC(=O)O[C@]1(C(=O)CCl)[C@@H](C)C[C@H]2[C@@H]3C[C@H](F)C4=CC(=O)C=C[C@]4(C)[C@@]3(F)[C@@H](O)C[C@@]21C
inactive: max response (CRL-7250) -3.75% | max response (HaCat [1]) -1.16% | max response (KB-3-1) -4.75% and -10.3% | max response (NIH3T3) 1.57%

Cc1coc2c1CC1OC1(C)CCC1OC1(C)C2 (stereo not drawn)
inactive: max response (CRL-7250) 4.59% | outcome (HEK293) | max response (HaCat [1]) 3.75% | max response (KB-3-1) 8.78% | outcome (NIH3T3) | Potency (HEK293T)

COC1=CC(=O)C[C@@H](C)[C@]12Oc1cc(OC)cc(OC)c1C2=O
inactive: max response (CRL-7250) -2.71% | outcome (HEK293) | max response (HaCat [1]) -2.69% | max response (KB-3-1) 5.37% | outcome (NIH3T3) | Potency (HEK293T)

COC1CC(=O)CCC(C)OC(=O)CC1O (stereo not drawn)
inactive: max response (CRL-7250) -4.48% | outcome (HEK293) | max response (HaCat [1]) 1.84% | outcome (KB-3-1) | max response (NIH3T3) 4.21% | Potency (HEK293T)

CC(=O)O[C@H]1[C@H](Oc2ccccc2COC(=O)C2(O)C=CCCC2=O)O[C@H](CO)[C@@H](O)[C@@H]1O (stereo partly drawn)
inactive: max response (CRL-7250) 3.12% | outcome (HEK293) | max response (HaCat [1]) 3.69% | max response (KB-3-1) 6.43% | max response (NIH3T3) 0.519% | Potency (HEK293T)

C[C@]12CCC(=O)C=C1[C@@H](O)C[C@@H]1[C@@H]2[C@@H](O)C[C@@]2(C)[C@H]1CC[C@]2(O)C(=O)CO
inactive: outcome (CRL-7250) | outcome (HEK293) | max response (HaCat [1]) 1.59% | max response (KB-3-1) 8.45% | outcome (NIH3T3) | Potency (HEK293T)

CC1(C)CCC(C)(C)c2cc([C@@H](O)C(=O)Nc3ccc(C(=O)O)cc3F)ccc21
inactive: max response (CRL-7250) -3.37% | outcome (HEK293) | max response (HaCat [1]) -6.8% | outcome (KB-3-1) | outcome (NIH3T3) | Potency (HEK293T)

CC[C@H]1OC(=O)C[C@@H](O)[C@H](C)[C@@H](O[C@@H]2O[C@H](C)[C@@H](O)[C@H](N(C)C)[C@H]2O)[C@@H](CCN2C[C@H](C)C[C@H](C)C2)C[C@@H](C)C(=O)/C=C/C(C)=C/[C@@H]1CO[C@@H]1O[C@H](C)[C@@H](O)[C@@H](OC)[C@H]1OC
inactive: max response (CRL-7250) 1.46% | outcome (HaCat [1]) | max response (KB-3-1) 2.68% and 4.42% | outcome (NIH3T3) | outcome (HACAT [2])

CNc1nc(Nc2cnn([C@H]3CCN(C4COC4)C[C@@H]3F)c2Cl)ncc1C(F)(F)F
active: Potency (HEK293) 23.1 µM and 9.33 µM
inactive: max response (CRL-7250) -6.85% and -3.81% | outcome (HaCat [1]) | max response (NIH3T3) -26.9% | outcome (HACAT [2])

COC(=O)C1(Cc2ccc(O)cc2)OC(=O)C(OC)=C1c1ccc(O)cc1 (stereo not drawn)
inactive: max response (CRL-7250) -4.87% | outcome (HEK293) | max response (HaCat [1]) -3.39% | outcome (KB-3-1) | outcome (NIH3T3) | Potency (HEK293T)

C[C@@H]1CC[C@]2(C(=O)O)CC[C@]3(C(=O)O)C(=CCC4[C@@]5(C)CC[C@H](O[C@@H]6O[C@@H](C)[C@H](O[C@@H]7O[C@H](CO)[C@@H](O)[C@H](O)[C@H]7O)[C@@H](O)[C@H]6O)C(C)(C)C5CC[C@]43C)C2[C@H]1C (stereo partly drawn)
inactive: max response (CRL-7250) 0.369% | outcome (HEK293) | max response (HaCat [1]) -0.856% | outcome (KB-3-1) | outcome (NIH3T3) | Potency (HEK293T)

COc1cc2c(cc1O)C1(OC)Cc3ccc4c(c3C1N(C)CC2)OCO4 (stereo not drawn)
inactive: max response (CRL-7250) -5.51% | outcome (HEK293) | max response (HaCat [1]) -3.77% | max response (KB-3-1) 9.56% | max response (NIH3T3) 2.76% | Potency (HEK293T)

C=C1CCC2C(OC(=O)C2(O)COC(C)=O)C2C(=C)C(O)CC12 (stereo not drawn)
inactive: max response (CRL-7250) -7.9% | outcome (HEK293) | max response (HaCat [1]) -8.75% | max response (KB-3-1) 8.26% | max response (NIH3T3) -5.53% | Potency (HEK293T)

C=C1C2=CC(O)C(C)C1(C)CC/C(C)=C/CCC1(C)OC1C2=O (stereo not drawn)
inactive: max response (CRL-7250) -9.54% | outcome (HEK293) | max response (HaCat [1]) 1.13% | outcome (KB-3-1) | outcome (NIH3T3) | Potency (HEK293T)

C=C1CCC2C(C)(COC3OC(COC(=O)CC(=O)O)C(O)C(O)C3O)CCCC2(C)C1CCC1=CCOC1=O (stereo not drawn)
inactive: outcome (CRL-7250) | outcome (HEK293) | max response (HaCat [1]) -2.95% | outcome (KB-3-1) | outcome (NIH3T3) | Potency (HEK293T)

CC1CCC23COC(=O)C2=CC(O)CC3C1(C)CCC1=CC(=O)OC1O (stereo not drawn)
inactive: outcome (CRL-7250) | outcome (HEK293) | max response (HaCat [1]) -0.369% | outcome (KB-3-1) | outcome (NIH3T3) | Potency (HEK293T)

C[C@@H]1CCC2C(C)(C)[C@H](O)CC[C@]2(C)[C@@]12Cc1c(O)cc3c(c1O2)CN(CCO)C3=O (stereo partly drawn)
inactive: max response (CRL-7250) -2.75% | outcome (HEK293) | max response (HaCat [1]) 4.59% | max response (KB-3-1) 3.58% | max response (NIH3T3) 1.6% | Potency (HEK293T)

COC1=CC(=O)O[C@@H](CCc2ccccc2)[C@@H]1O
inactive: max response (CRL-7250) -14.6% | outcome (HEK293) | max response (HaCat [1]) -13% | max response (KB-3-1) 5.84% | max response (NIH3T3) 3.13% | Potency (HEK293T)

C=C1CC[C@H]2[C@@](C)(CCC[C@@]2(C)C(=O)O)[C@@H]1CCC(C)CCO (stereo partly drawn)
inactive: max response (CRL-7250) -8.65% | outcome (HEK293) | max response (HaCat [1]) 1.39% | max response (KB-3-1) 2.57% | max response (NIH3T3) 3.89% | Potency (HEK293T)

CC(C)N=c1cc2n(-c3ccc(Cl)cc3)c3ccccc3nc-2cc1Nc1ccc(Cl)cc1
inactive: Potency (TAB165)

COC(=O)[C@H]1[C@H]2C[C@@H]3c4[nH]c5ccccc5c4CCN3C[C@H]2C[C@@H](OC(=O)c2cc(OC)c(OC)c(OC)c2)[C@@H]1OC
active: Potency (TAB165) 0.178 µM | Potency (W2) 0.151 µM

CCOc1cc2ncc(C#N)c(Nc3ccc(OCc4ccccn4)c(Cl)c3)c2cc1NC(=O)/C=C/CN(C)C
active: Potency (HEK293) 1.42 µM | Potency (HaCat [1]) 224 nM

COc1cc2c(Nc3ccc(Cl)c(Cl)c3F)ncnc2cc1OCC1C[C@@H]2CN(C)C[C@@H]2C1 (stereo partly drawn)
active: Potency (HEK293) 16.4 µM and 13.2 µM | Potency (HaCat [1]) 231 nM and 11.7 nM | Potency (NIH3T3) 1.3 µM and 8.31 µM

CCCC(=O)O[C@]1(C(=O)CCl)[C@H](C)C[C@@H]2[C@H]3CCC4=CC(=O)C=C[C@]4(C)[C@@]3(F)C(=O)C[C@@]21C
active: Potency (TAB113) 2.51 µM | Potency (TAB165) 2 µM | Potency (W2) 1.51 µM

O=C(O)CN(CCN(CC(=O)O)CC(=O)O)CC(=O)O
inactive: Potency (TAB113) | Potency (TAB165) | Potency (W2)

CC(C)=O
inactive: Potency (TAB113) | Potency (TAB165) | Potency (W2)
